High-throughput results deposited in PubChem by National Center for Advancing Translational Sciences (NCATS).
GLP-1R inv ag = inverse agonists of human GLP-1 receptor | P43220 | HEK293 GLP-1R CRE-luciferase, luminescence, 24 h; GLP-1R form is constitutively active | Potency, µM (doses to about 38.3 µM), for inactives: at the highest dose activity change, negative = inhibition, most hits filed as inhibitors | 410,000 compounds, 1.6% hits | AID 624417; note: % is set by controls: 0 for no effect and ±100 for the full control effect; nearly all actives have a fitted effect of over 55% in size
Target sequence (P43220 whole entry, looked up): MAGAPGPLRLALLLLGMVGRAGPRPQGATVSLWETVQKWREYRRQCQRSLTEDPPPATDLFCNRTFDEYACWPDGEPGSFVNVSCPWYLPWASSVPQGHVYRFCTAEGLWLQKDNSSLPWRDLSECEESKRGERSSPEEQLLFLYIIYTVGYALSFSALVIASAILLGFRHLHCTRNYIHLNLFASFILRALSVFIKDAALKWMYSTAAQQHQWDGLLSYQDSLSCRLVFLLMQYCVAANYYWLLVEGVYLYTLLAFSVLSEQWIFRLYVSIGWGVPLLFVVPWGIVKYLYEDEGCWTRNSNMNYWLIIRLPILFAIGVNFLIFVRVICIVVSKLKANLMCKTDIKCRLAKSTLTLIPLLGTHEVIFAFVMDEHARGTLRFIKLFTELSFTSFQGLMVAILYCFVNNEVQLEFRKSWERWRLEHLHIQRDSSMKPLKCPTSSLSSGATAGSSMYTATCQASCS
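qHTS in 1536-well format: reporter HEK293 cells expressing constitutive GLP-1R activity in DMEM + 10% Nu serum, 24 hr with compounds at 37 deg C, luminescence read after 12 min with detection reagent.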
ATXN viability = cell viability loss in ATXN counter-screen. 400,000 compounds, 0.49% hits. AID 651635. Potency, µM (titrated, usually from 56.7 µM), most hits filed as cytotoxic. S2 cells (HEK-293 line with an ATXN2-luciferase reporter) viability, CellTiter-Fluor protease fluorescence, 24 h; note: nearly all actives have a fitted effect of over 40% in size
ATXN2 expr inh = ATXN2 expression inhibition; HEK-293 ATXN2-luciferase reporter, luminescence, 24 h; Potency, µM (series often up to 57 µM), for the others: at the highest dose activity change, negative = inhibition, hits mostly inhibitors; 360,000 compounds, 0.72% hits; AID 1745845; note: % is set by controls: 0 for no effect and ±100 for the full control effect; nearly all actives have a fitted effect of over 55% in size
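qHTS (up to 57 uM final) was run with 24 h compound exposure of reporter cells at 37 °C. Each well was multiplexed: SteadyGlo luminescence measured ATXN2-luciferase expression after a fluorogenic Gly-Phe-AFC viability readout (25 uM final).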
GLP-1R agonist = agonists of human GLP-1 receptor; P43220; HEK293 GLP-1R CRE-luciferase, luminescence, 4-6 h; cells express a hypersensitive GLP-1R form; Potency, µM (series often up to 45.6 µM), for inactives: at the top dose activation, hits mostly activators; 380,000 compounds, 0.007% hits; note: % of control where 0% means no effect
HepG2 tox-1 = kills HepG2 cells in TGF-b inhibitor counter-screen; HepG2 CAGA-GFP viability, ATP luminescence, 18 h; Potency, µM (doses to about 46.1 µM), for inactives: top-dose activity change, negative = cytotoxicity, actives largely listed as cytotoxic; 410,000 compounds, 0.76% hits; AID 588856
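HepG2 CAGA-GFP cells (1000/well, DMEM with 1% FBS) received compound, then TGF-beta at 500 pg/mL final, and were incubated 18 hours at 37 degrees C. Viability was read by CellTiter-Glo luminescence. Media-only wells were set as complete cell-killing and DMSO as no toxicity.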
TGFb inhibitor = TGF-b pathway inhibition. HepG2 CAGA-GFP TGF-b/SMAD3 reporter, GFP fluorescence, 18 h; TGF-beta stimulated, 500 pg/mL final. Potency, µM (doses to about 46.1 µM), inactives show at the top dose activity, negative = inhibition, usual class: inhibitors. 410,000 compounds, 1.2% hits. AID 588855; note: % is set by controls: 0 for no effect and ±100 for the full control effect; nearly all actives have a fitted effect of over 65% in size
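Read-out: total well GFP (ex488/em500-530) summed from mean per-cell fluorescence. Cells: HEPG2 CAGA-GFP, 1% FBS DMEM, 18 h at 37 degrees C with 500 pg/mL final TGF-beta. Unstimulated wells served as the full-inhibition control; stimulated DMSO wells = 0%.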
TGFb confirm = confirmation of TGF-b signaling inhibitors in HepG2 reporter cells. shares compounds with TGFb inhibitor. HepG2 CAGA-GFP TGF-b reporter, GFP fluorescence, 18 h; cells stimulated with TGF-beta, 500 pg/mL. Potency, µM (highest dose often 46.1 µM), without a hit: at the highest dose activity, negative = inhibition, hits mostly inhibitors. 1,600 compounds, 63% hits. AID 720534; note: % is set by controls: 0 for no effect and ±100 for the full control effect; nearly all actives have a fitted effect of over 65% in size
HepG2 tox-2 = counter-screen for TGF-b inhibitors: cytotoxicity in HepG2 cells; HepG2 CAGA-GFP viability, ATP luminescence, 18 h; cells stimulated with TGF-beta, 500 pg/mL; Potency, µM (doses to about 46.1 µM), for the others: at the top dose activity, negative = cytotoxicity, most hits filed as inhibitors; shares compounds with TGFb inhibitor; 1,600 compounds, 27% hits; note: % is set by controls: 0 for no effect and ±100 for the full control effect; nearly all actives have a fitted effect of over 70% in size
CCL64 TGFb inh = orthogonal confirmation of TGF-b inhibitors in CCL64 cells; shares compounds with TGFb inhibitor; CCL64 CAGA-GFP reporter, TGF-b stimulated, GFP fluorescence, 18 h; Potency, µM (titrated, usually from 46.1 µM), for inactives: at the top dose activity, negative = inhibition, hits mostly inhibitors; 1,600 compounds, 41% hits; AID 720536; note: nearly all actives have a fitted effect of over 65% in size
TGFb COP inh = blocks TGF-b signaling in HepG2 COP reporter; shares compounds with TGFb inhibitor; HepG2 COP-GFP TGF-b reporter, GFP fluorescence, 18 h; cells stimulated by added recombinant TGF-beta; Potency, µM (series often up to 46.1 µM), for inactives: at the top dose activity, negative = inhibition, hits mostly inhibitors; 1,600 compounds, 3% hits; note: nearly all actives have a fitted effect of over 70% in size
Active calls of the source: *; ! = repeats disagree. Most compounds without a hit are left out; they make up all but 3.7% or so of the library. Calls come from the whole dose curve; as a rule, active = well fitted curve in the direction sought with a large enough effect; inconclusive = small, poorly fitted or top-dose-only effect, or another doubt; inactive = no such curve, though single readings can be large; an effect the other way counts as inactive or inconclusive. Potency is the fitted concentration of half-maximal effect.

`Cc1c(C(=O)NCC2CC2)sc2ncnc(NCCN3CCCCC3)c12` gave ATXN viability inactive.
Screening CCCCCCN1C[C@H](n2cc(-c3ccc(F)cc3)nn2)[C@@H](O)C[C@@H]1c1ccc(OC)cc1 returned GLP-1R inv ag -31%, ATXN viability inactive, ATXN2 expr inh 10%, GLP-1R agonist -5%, HepG2 tox-1 -63% and TGFb inhibitor inconclusive.
COc1cc2ccccc2cc1C(=O)Nc1ccc(Cc2ccncc2)cc1 was read as GLP-1R inv ag -3%, ATXN viability inconclusive, ATXN2 expr inh -19%, GLP-1R agonist 3%, HepG2 tox-1 -17%, TGFb inhibitor inconclusive, TGFb confirm 8.2µM*, HepG2 tox-2 inconclusive, CCL64 TGFb inh 12µM* and TGFb COP inh 43%.
`Oc1ccc(C[C@H]2CNC(=S)N2CC2CCCN2C[C@H](Cc2ccccc2)N2C[C@H](Cc3ccc(O)cc3)N(CC3CCCCCC3)C2=S)cc1` (stereo partly drawn) gave GLP-1R inv ag inconclusive, ATXN viability inconclusive, ATXN2 expr inh inconclusive, GLP-1R agonist -2%, HepG2 tox-1 -82%, TGFb inhibitor 10µM*, TGFb confirm 21µM*, HepG2 tox-2 inconclusive, CCL64 TGFb inh 8.2µM* and TGFb COP inh 82%.
CCn1nc(C(=O)OC(C(=O)c2c[nH]c3ccccc23)c2ccccc2)c2ccccc2c1=O (stereo not drawn) was read as GLP-1R inv ag -1%, ATXN viability inactive, ATXN2 expr inh 8%, GLP-1R agonist 17%, HepG2 tox-1 -26%, TGFb inhibitor 11µM*, TGFb confirm 21µM*, HepG2 tox-2 -18%, CCL64 TGFb inh inconclusive and TGFb COP inh -17%.
For NC(=S)N/N=C\c1c2ccccc2cc2ccccc12 the results were GLP-1R inv ag inconclusive, ATXN viability inconclusive, ATXN2 expr inh inconclusive, GLP-1R agonist 6%, HepG2 tox-1 -53% and TGFb inhibitor -12%.
For FC(F)(F)c1ccccc1Cc1c(-c2ccccc2)nc2ccc(Cl)cn12 the results were GLP-1R inv ag inconclusive, ATXN viability inactive, ATXN2 expr inh 40%, GLP-1R agonist -4%, HepG2 tox-1 -23%, TGFb inhibitor 16µM*, TGFb confirm inconclusive, HepG2 tox-2 -16%, CCL64 TGFb inh -1% and TGFb COP inh 7%.
For CC(=O)Oc1ccc2ccccc2c1C(NC(=O)Cc1ccccc1)c1ccccc1 (stereo not drawn) the results were GLP-1R inv ag inconclusive, ATXN viability inconclusive, ATXN2 expr inh inconclusive, GLP-1R agonist -13%, HepG2 tox-1 -36%, TGFb inhibitor 10µM*, TGFb confirm 29µM*, HepG2 tox-2 inconclusive, CCL64 TGFb inh inconclusive and TGFb COP inh 65%.
Screening O=C(Nc1ccc(N2CCCCC2)c(S(=O)(=O)Nc2ccccc2Cl)c1)c1cccnc1 returned GLP-1R inv ag inconclusive, ATXN viability inactive, ATXN2 expr inh 0%, GLP-1R agonist -1%, HepG2 tox-1 -8%, TGFb inhibitor 13µM*, TGFb confirm inconclusive, HepG2 tox-2 inconclusive, CCL64 TGFb inh inconclusive and TGFb COP inh 62%.
Screening C/C(CC(=O)Nc1ccc(Cl)c(C(F)(F)F)c1)=N\NC(=O)c1ccccc1O returned GLP-1R inv ag inconclusive, ATXN viability inactive, ATXN2 expr inh -21%, GLP-1R agonist -35%, HepG2 tox-1 -68%, TGFb inhibitor 16µM*, TGFb confirm inconclusive, HepG2 tox-2 inconclusive, CCL64 TGFb inh inconclusive and TGFb COP inh 102%.
`CC(C)(C)OC(=O)N1CCC(NC(=O)c2[nH]cnc2C(=O)Nc2ccccc2)CC1` gave GLP-1R inv ag -12%, ATXN viability inconclusive, ATXN2 expr inh inconclusive, GLP-1R agonist 10%, HepG2 tox-1 6%, TGFb inhibitor 13µM*, TGFb confirm inconclusive, HepG2 tox-2 inconclusive, CCL64 TGFb inh inconclusive and TGFb COP inh 22%.
`CC(=O)Nc1ccc(N=Cc2c(O)c(C(=O)Nc3ccccc3)cc3ccccc23)cc1` gave GLP-1R inv ag inconclusive, ATXN viability inactive, GLP-1R agonist 2%, HepG2 tox-1 -46%, TGFb inhibitor 7.1µM*, TGFb confirm -9%, HepG2 tox-2 12µM*, CCL64 TGFb inh 4.6µM* and TGFb COP inh 55%.
Screening O=C1c2ccccc2C(=O)c2c1oc(C(F)(F)F)c2C(=O)c1ccccc1 returned GLP-1R inv ag -6%, ATXN viability inconclusive, ATXN2 expr inh inconclusive, GLP-1R agonist -14%, HepG2 tox-1 1.1µM*, TGFb inhibitor 1.1µM*, TGFb confirm 4.6µM*, HepG2 tox-2 4.1µM*, CCL64 TGFb inh 4.6µM* and TGFb COP inh 3.7µM*.
Screening Cc1cccc2sc(N(CCCN(C)C)C(=O)COc3ccccc3)nc12 returned GLP-1R inv ag -4% and HepG2 tox-1 -32%.
For Cc1ccccc1CN1[C@@H](Cc2ccccc2)COCCS1(=O)=O the results were GLP-1R inv ag inconclusive, ATXN viability inactive, ATXN2 expr inh -7%, GLP-1R agonist 4%, HepG2 tox-1 6% and TGFb inhibitor inconclusive.
